Compound activity (PubChem BioAssay)
PG9 binder: PG9 antibody binding by small molecule | inhibition, % at 6.7 µM | AID 624416 | 0.43% of 360,000 active | TR-FRET gp120-PG9 antibody binding; in the data active means inhibition above about 8.5%
ABCB6 inh MLPCN: human ABCB6 transporter inhibition; K562-ABCB6 porphyrin accumulation, flow cytometry, 1 h; active compounds read low; fluorescence ratio to DMSO, % at 10 µM; 0.19% of 360,000 active;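 active means fluorescence ratio to DMSO below 75%, the collection mean minus 3 SD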;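 further: signal is porphyrin accumulated inside mitochondria; 100% equals median channel fluorescence of DMSO control wells; lower ratio means ABCB6 inhibition with less porphyrin fluorescence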
Granule exo inh: lytic granule exocytosis inhibition; AID 651702; 0.66% of 360,000 active; TALL-104 LAMP-1 surface exposure, flow cytometry; cells stimulated with thapsigargin and PMA; inhibition, % at 10 µM;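 active means inhibition above about 55%, limit read from the data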
rCAG RNA binder: molecules binding r(CAG) RNA repeats | r(CAG) RNA repeat, TO-PRO-1 dye displacement fluorescence | inhibition, % at 3 µM | 1.3% of 370,000 active;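 active means inhibition above the plate cutoff, the mean of all test compounds on that plate plus 3 SD, cut at about 35% in these data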;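 further: 0% = DMSO alone and 100% = 100 µM mitoxantrone as full dye displacement; higher means more dye released from RNA so lower well fluorescence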
PG9 bind confirm: PG9 antibody binding, confirmed; shares compounds with PG9 binder; TR-FRET PG9 antibody binding, biochemical; inhibition, % at 6.7 µM; AID 651571; 90% of 1,500 active; in the data active means inhibition above about 9%
PGV04 counter: counter-screen for PG9 binders: binding control antibody PGV04 | TR-FRET PGV04 antibody-gp120 binding, biochemical | shares compounds with PG9 binder | 95% of 1,500 active | AID 651604 | inhibition, % at 6.7 µM; in the data active means inhibition above about 9.5%
* = called active by the depositor. The list is not random: actives were taken first. Their share in the collection is about 2.5%.

Results for CCOc1ccc(NC(=O)CC2C(=O)N(c3ccccc3)C(=O)N2CCc2cccs2)cc1 (configuration not stated) ?
PG9 binder: -0.1; ABCB6 inh MLPCN: 101.0; Granule exo inh: 0.7; rCAG RNA binder: 2.0

What do the screens show for `O=c1[nH]c(SCCOc2ccccc2)nc2ccccc12`?
PG9 binder: 39.5*; ABCB6 inh MLPCN: 94.0; Granule exo inh: 2.2; rCAG RNA binder: 2.9; PG9 bind confirm: 32.6*; PGV04 counter: 51.8*

What do the screens show for `O=C(CCCn1c(=O)[nH]c2ccc(Br)cc2c1=O)NCc1ccc(Cl)cc1`?
PG9 binder: 15.8*; ABCB6 inh MLPCN: 90.0; Granule exo inh: -4.0; rCAG RNA binder: 4.9; PG9 bind confirm: 18.4*; PGV04 counter: 32.5*

What do the screens show for `Cc1ccc(OCCCC(=O)Nc2ccc(S(=O)(=O)Nc3ccccn3)cc2)cc1`?
PG9 binder: -0.5; ABCB6 inh MLPCN: 94.0; Granule exo inh: -0.5; rCAG RNA binder: 0.1

How did COc1ccc(C(=O)c2ccc(OC)c(Br)c2)cc1Br do in these assays?
PG9 binder: 18.9*; ABCB6 inh MLPCN: 97.0; Granule exo inh: -2.0; rCAG RNA binder: 2.8; PG9 bind confirm: 11.9*; PGV04 counter: 13.9*

Results for O=C(COC(=O)c1ccccc1O)NNC(=O)c1ccc(Br)cc1 ?
PG9 binder: 9.5*; ABCB6 inh MLPCN: 105.0; Granule exo inh: -1.9; rCAG RNA binder: -0.8; PG9 bind confirm: 13.9*; PGV04 counter: 25.2*

What do the screens show for `Cc1ccc(S(=O)(=O)N2[C@@H](c3ccc(Br)cc3)C(C(=O)O)=CC[C@H]2c2cccc(C)c2)cc1`?
PG9 binder: -0.4; ABCB6 inh MLPCN: 98.0; Granule exo inh: 1.0; rCAG RNA binder: 4.9

What do the screens show for `CCOc1ccc(/C(O)=C2\C(=O)C(=O)N(c3ccccn3)C2c2ccccc2F)c(C)c1` (configuration not stated)?
PG9 binder: 9.6*; ABCB6 inh MLPCN: 95.0; Granule exo inh: 3.9; rCAG RNA binder: 9.5; PG9 bind confirm: 22.2*; PGV04 counter: 31.9*

What do the screens show for `CCOc1ccc(N(CC(=O)NCc2ccc(F)cc2)C(=O)c2snc(C(N)=O)c2N)cc1`?
PG9 binder: 9.4*; ABCB6 inh MLPCN: 94.0; Granule exo inh: -1.5; rCAG RNA binder: 5.8; PG9 bind confirm: 17.9*; PGV04 counter: 25.3*

What do the screens show for `Cc1ccc(-c2cc(C(=O)O)c3cc(Br)ccc3n2)s1`?
PG9 binder: 23.5*; ABCB6 inh MLPCN: 95.0; Granule exo inh: -10.1; rCAG RNA binder: 23.5; PG9 bind confirm: 28.4*; PGV04 counter: 42.9*

What do the screens show for `O=C(c1cc2cc(Br)ccc2[nH]1)N1CCc2ccccc21`?
PG9 binder: 15.1*; ABCB6 inh MLPCN: 102.0; Granule exo inh: 3.0; rCAG RNA binder: 6.2; PG9 bind confirm: 22.2*; PGV04 counter: 46.3*

What do the screens show for `CCCCN1CC(COc2ccc(OC)cc2)OCCS1(=O)=O` (configuration not stated)?
PG9 binder: 0.5; rCAG RNA binder: 1.7

Results for COCCNC(=O)CSc1cc(-c2ccccc2)c2ccc(OC)cc2n1 ?
PG9 binder: 15.8*; ABCB6 inh MLPCN: 94.0; Granule exo inh: 4.6; rCAG RNA binder: -6.2; PG9 bind confirm: 21.4*; PGV04 counter: 25.5*

Results for O=C(CCN1C(=O)/C(=C/c2ccc(Cl)cc2)SC1=S)Nc1cccc(C(=O)O)c1 ?
PG9 binder: 0.5; ABCB6 inh MLPCN: 100.0; Granule exo inh: 1.7; rCAG RNA binder: 5.6

What do the screens show for `CCc1nonc1NC(=O)c1oc2cc(Br)ccc2c1C`?
PG9 binder: 18.4*; ABCB6 inh MLPCN: 93.0; Granule exo inh: 0.0; rCAG RNA binder: 4.1; PG9 bind confirm: 19.8*; PGV04 counter: 38.1*

Results for O=C(CN1CCc2ccccc21)NC(=O)NCc1ccccc1 ?
PG9 binder: -1.2; ABCB6 inh MLPCN: 101.0; Granule exo inh: -2.2; rCAG RNA binder: -4.0

How did CN(c1ccc(F)cc1)S(=O)(=O)c1ccc2[nH]cc(C(=O)O)c(=O)c2c1 do in these assays?
PG9 binder: 9.6*; ABCB6 inh MLPCN: 101.0; Granule exo inh: 0.4; rCAG RNA binder: 16.7; PG9 bind confirm: 16.3*; PGV04 counter: 18.9*

What do the screens show for `CC(C(=O)Nc1ccc2c(c1)OCCO2)N(C)CC(=O)Nc1ccccc1Br` (configuration not stated)?
PG9 binder: 0.8; ABCB6 inh MLPCN: 94.0; Granule exo inh: -0.3; rCAG RNA binder: -5.0

How did CCc1ccc2oc(C(=O)Nc3ccc(S(N)(=O)=O)cc3)c(C)c2c1 do in these assays?
PG9 binder: 10.0*; ABCB6 inh MLPCN: 94.0; Granule exo inh: -4.8; rCAG RNA binder: 8.5; PG9 bind confirm: 14.6*; PGV04 counter: 20.9*
